Test results reported in PubChem BioAssay AID1159580 (chemical genetic matrix, 2015).
The campaign covered roughly 5,500 compounds. About 2,000 (36%) were called active. Roughly 18% stayed inconclusive and do not appear here. Rule as the data show it: active = normalized growth mostly below about 0.91 (no sharp cut-off); inconclusive = no clear call, values can overlap the other calls; inactive = mostly above about 0.92. This is one part of the list.

Test: chemical genetic growth profiling, strain panel (AID 1159580);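 also: tested at 20 µM; growth read once vehicle control cultures reached saturation at 30 °C; 1 = growth at the plate median or of vehicle wells; lower values mean less growth of the strain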
Details: S. cerevisiae deletion strains, growth OD

Measured: normalized growth

CC(=O)Oc1ccc(-c2cc(=O)c3c(OC(C)=O)cc(OC(C)=O)cc3o2)cc1
inactive: locus YAL021C, strain ccr4, stronger effect = lower value 0.975 | locus YAL026C, strain drs2, stronger effect = lower value 0.947 | locus YAL030W, strain snc1, stronger effect = lower value 0.975 | locus YBL061C, strain skt5, stronger effect = lower value 0.965 | locus YBR009C, strain hhf1, stronger effect = lower value 0.96 | locus YBR023C, strain chs3, stronger effect = lower value 0.951 | locus YBR171W, strain sec66, stronger effect = lower value 0.955 | locus YBR231C, strain swc5, stronger effect = lower value 0.968 | locus YBR279W, strain paf1, stronger effect = lower value 0.974 | locus YCL011C, strain gbp2, stronger effect = lower value 0.963 | locus YCL016C, strain dcc1, stronger effect = lower value 0.974 | locus YCL061C, strain MRC1, stronger effect = lower value 0.988 | locus YCL069W, strain vba3, stronger effect = lower value 0.964 | locus YCR088W, strain abp1, stronger effect = lower value 0.966 | locus YDL005C, strain med2, stronger effect = lower value 0.977 | locus YDL040C, strain nat1, stronger effect = lower value 0.966 | locus YDR001C, strain nth1, stronger effect = lower value 0.965 | locus YDR069C, strain doa4, stronger effect = lower value 0.95 | locus YDR137W, strain rgp1, stronger effect = lower value 1 | locus YDR159W, strain sac3, stronger effect = lower value 0.935 | locus YDR195W, strain ref2 0.942 | locus YDR297W, strain sur2, stronger effect = lower value 0.976 | locus YDR334W, strain swr1, stronger effect = lower value 0.958 | locus YDR335W, strain msn5, stronger effect = lower value 0.982 | locus YDR392W, strain spt3, stronger effect = lower value 0.906 | locus YEL003W, strain gim4, stronger effect = lower value 0.961 | locus YEL037C, strain rad23, stronger effect = lower value 0.952 | locus YEL061C, strain CIN8 (second series), stronger effect = lower value 0.958 | locus YER015W, strain faa2, stronger effect = lower value 0.984 | locus YER016W, strain bim1, stronger effect = lower value 0.976 | locus YER111C, strain swi4, stronger effect = lower value 0.953 | locus YER155C, strain BEM2 (second series), stronger effect = lower value 0.957 | locus YFR010W, strain ubp6, stronger effect = lower value 0.957 | locus YGL167C, strain pmr1, stronger effect = lower value 0.965 | locus YGL173C, strain kem1, stronger effect = lower value 0.983 | locus YGL227W, strain vid30, stronger effect = lower value 0.955 | locus YGL240W, strain doc1, stronger effect = lower value 0.962 | locus YGL253W, strain hxk2, stronger effect = lower value 0.973 | locus YHR013C, strain ard1, stronger effect = lower value 0.92 | locus YHR027C, strain rpn1, stronger effect = lower value 0.982 | locus YHR142W, strain chs7, stronger effect = lower value 0.973 | locus YJL092W, strain hpr5, stronger effect = lower value 0.982 | locus YJL095W, strain BCK1 (second series), stronger effect = lower value 0.988 | locus YJL115W, strain asf1, stronger effect = lower value 0.954 | locus YJL129C, strain trk1, stronger effect = lower value 0.95 | locus YJL154C, strain vps35, stronger effect = lower value 0.961 | locus YJL164C, strain tpk1, stronger effect = lower value 0.964 | locus YJL166W, strain qcr8, stronger effect = lower value 0.971 | locus YJL187C, strain SWE1, stronger effect = lower value 0.976 | locus YKL160W, strain elf1, stronger effect = lower value 1.01 | locus YKR026C, strain gcn3, stronger effect = lower value 0.949 | locus YKR091W, strain srl3, stronger effect = lower value 0.97 | locus YLL001W, strain dnm1, stronger effect = lower value 0.997 | locus YLL026W, stronger effect = lower value 0.973 | locus YLL041C, strain sdh2, stronger effect = lower value 0.98 | locus YLR027C, strain aat2, stronger effect = lower value 0.96 | locus YLR221C, strain rsa3, stronger effect = lower value 0.958 | locus YLR258W, strain gsy2, stronger effect = lower value 0.977 | locus YLR262C, strain YPT6 (second series), stronger effect = lower value 0.999 | locus YLR320W, strain mms22, stronger effect = lower value 0.958 | locus YLR342W, strain FKS1, stronger effect = lower value 0.968 | locus YLR357W, strain rsc2, stronger effect = lower value 0.902 | locus YLR370C, strain arc18, stronger effect = lower value 0.958 | locus YLR384C, strain iki3, stronger effect = lower value 0.966 | locus YML120C, strain ndi1, stronger effect = lower value 0.967 | locus YMR058W, strain fet3, stronger effect = lower value 0.965 | locus YMR125W, strain sto1, stronger effect = lower value 0.955 | locus YMR129W, stronger effect = lower value 0.967 | locus YMR205C, strain PFK2, stronger effect = lower value 0.941 | locus YMR231W, strain pep5, stronger effect = lower value 0.975 | locus YNL071W, strain lat1, stronger effect = lower value 0.967 | locus YNL209W, strain ssb2, stronger effect = lower value 0.979 | locus YNL248C, strain rpa49, stronger effect = lower value 0.979 | locus YNL322C, strain KRE1 (second series), stronger effect = lower value 0.95 | locus YNR049C, strain mso1, stronger effect = lower value 0.953 | locus YOR001W, strain rrp6, stronger effect = lower value 0.987 | locus YOR070C, strain gyp1, stronger effect = lower value 0.977 | locus YOR080W, strain dia2, stronger effect = lower value 0.961 | locus YOR083W, strain WHI5, stronger effect = lower value 1.02 | locus YOR106W, strain vam3, stronger effect = lower value 0.986 | locus YOR265W, strain rbl2, stronger effect = lower value 0.981 | locus YOR270C, strain vph1, stronger effect = lower value 0.899 | locus YOR290C, strain snf2, stronger effect = lower value 0.899 | locus YPL051W, strain arl3, stronger effect = lower value 1 | locus YPL078C, strain atp4, stronger effect = lower value 0.984 | locus YPL106C, strain sse1, stronger effect = lower value 0.946 | locus YPL240C, strain hsp82, stronger effect = lower value 0.987
